Most compounds without a hit are left out; they make up all but 11% or so of the library.
AMA1 RON2 block: AMA1-RON2 (P. falciparum) interaction inhibition. AlphaScreen AMA1-biotinylated RON2 peptide binding. Potency, µM (highest dose often 58.2 µM), actives largely listed as inhibitors. 360,000 compounds, 0.2% hits. AID 720542; further: nearly all actives have a fitted effect of over 45% in size
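AMA1 (3D7) with his tag at 25 nM final met compounds first, then biotinylated RON2 peptide at 25 nM; detection used donor plus acceptor beads, 10 µg/mL apiece, read by AlphaScreen after 30 min at room temperature.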
Pf growth 48h: P. falciparum growth inhibition at 48 hours (one generation) | AID 504832 | 310,000 compounds, 5.9% hits | P. falciparum luciferase growth in erythrocytes, 48 h | Potency, µM (titrated, usually from 28.7 µM), usual class: inhibitors
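Parasite viability was followed by luminescence of a genomically integrated firefly luciferase. Cultures held 0.1% parasitemia at 2% hematocrit (final), incubated under 5% CO2 at 37 C.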
HCV inhibitor: blocks hepatitis C virus | Huh7.5.1 HCVcc-Cre infection, luciferase reporter, 44 h | Potency, µM (top dose mostly 41.8 µM), actives largely listed as inhibitors | 340,000 compounds, 3.4% hits | AID 651820
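HCVcc-Cre virus at an moi near 0.5 was added right after compound to cells cultured 4 h from seeding (1,000 cells/well). Luciferase activity was determined 44 h later, 15 min after substrate addition at RT.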
Pf growth 96h: inhibits malaria parasite growth, 96 h. P. falciparum luciferase reporter growth, 96 h. Potency, µM (series often up to 28.7 µM), hits mostly inhibitors. 320,000 compounds, 6.9% hits
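Two-generation exposure (96 h) targets delayed-death phenotype. Reporter parasites carrying integrated firefly luciferase, in red cells at 2% hematocrit and 0.05% parasitemia final, kept at 37 C, 5% CO2; luminescence loss indicates inhibition.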
Of the large screens only hits and unclear results are named; the others gave an inactive call. The call rests on the fitted dose curve; in most records, active means well fitted curve in the direction sought with a large enough effect; inconclusive means small, poorly fitted or top-dose-only effect, or another doubt; inactive means no such curve, though single readings can be large; an effect the other way counts as inactive or inconclusive.

CC(NC(=O)COc1ccc(-c2nnco2)cc1)c1ccc(Cl)cc1Cl (stereo not given)	Pf growth 48h inconclusive, Pf growth 96h 13.1µM
COc1cc(OC)c(OC)cc1CN(C)CC1CCCN(CCc2ccccc2F)C1 (stereo not given)	Pf growth 48h inconclusive, HCV inhibitor 14µM
COc1ccc(-c2[nH]ncc2CNCCn2cccn2)c(F)c1	Pf growth 96h 13µM
COc1ccc(OC)c(-c2nc3cc4ccccc4cc3nc2-c2ccccc2)c1	Pf growth 48h inconclusive, HCV inhibitor inconclusive, Pf growth 96h inconclusive
O=C(O)C[C@H]1c2cc(F)ccc2S(=O)(=O)N1C1CCN(Cc2ccccc2)CC1	none (no result: Pf growth 48h, Pf growth 96h)
COCc1cc(=O)[nH]c(Nc2nc3ccccc3o2)n1	Pf growth 48h inconclusive
O=c1cc2c(nn1Cc1cccc([N+](=O)[O-])c1)-c1ccccc1CC2	HCV inhibitor 13µM, Pf growth 96h inconclusive
O=C(c1nc2ccccn2c1CNCC1OCCc2ccccc21)N1CCOCC1 (stereo not given)	Pf growth 96h 12µM
CC(N=Cc1cccc(O)c1O)c1ccccc1 (stereo not given)	AMA1 RON2 block inconclusive, Pf growth 48h inconclusive (no result: Pf growth 96h)
O=C1CC(c2ccccc2)=Nc2ccc(Br)cc2N1	none
COc1cccc(-c2cc(C(=O)NCCCn3ccnc3)c3ccccc3n2)c1	Pf growth 48h inconclusive
Cn1c2c(c(=O)n(C)c1=O)CS(=O)c1ccccc1N2 (stereo not given)	none (no result: Pf growth 48h, HCV inhibitor, Pf growth 96h)
CSC1=C(C#N)C(c2ccc(Cl)cc2)C2=C(CC(C)(C)CC2=O)N1 (stereo not given)	Pf growth 48h 7.4µM, HCV inhibitor 11µM
CCOC(=O)c1c(C)[nH]c(C)c1C(=O)CSc1nnc(-c2ccncc2)n1Cc1ccccc1	Pf growth 96h 10µM (no result: Pf growth 48h)
COc1ccc(N2CCN(Cc3nc(N)nc(Nc4ccc(C)c(Cl)c4)n3)CC2)cc1	AMA1 RON2 block inconclusive, Pf growth 48h inconclusive, HCV inhibitor 10µM (no result: Pf growth 96h)
CSc1ccccc1OCc1cc(C(=O)NC(C)CCn2cccn2)no1 (stereo not given)	none (no result: HCV inhibitor)
O=C1NC(=O)C(CCc2ccncc2)(Cc2cccc(Cl)c2Cl)C(=O)N1c1ccc(Br)cc1 (stereo not given)	Pf growth 48h inconclusive, Pf growth 96h 5.22µM
COc1ccc(NC(=O)C2c3ccccc3OCC(=O)N2Cc2ccco2)cc1 (stereo not given)	none (no result: Pf growth 48h, HCV inhibitor, Pf growth 96h)
CCC(Sc1nc2sc(C(=O)OC)c(C)c2c(=O)n1N)C(=O)NCC1CCCO1 (stereo not given)	Pf growth 48h inconclusive, Pf growth 96h 4.7µM
Cc1ccc(Cn2c(=N)c(C(=O)NC3CCCCC3)cc3c(=O)n4ccccc4nc32)cc1	Pf growth 48h 4.1µM, Pf growth 96h 2.9µM
COc1ccc(-c2cc(C)no2)cc1S(=O)(=O)Nc1cccc(C)c1	Pf growth 48h inconclusive, HCV inhibitor 10µM, Pf growth 96h inconclusive
Cc1ccc(-c2nnc(N3CCN(C(=O)c4cccs4)CC3)c3ccccc23)cc1	Pf growth 48h 8.3µM, HCV inhibitor inconclusive, Pf growth 96h 4.7µM
COCc1cc(N2CCCCC2)nc(-c2ccccc2)n1	HCV inhibitor 5.62µM
Clc1ccc(-n2nnnc2-c2cnc3ccc(Cl)cc3c2-c2ccccc2)cc1	Pf growth 48h 13.1µM, HCV inhibitor inconclusive, Pf growth 96h 11.7µM
O=C(N/N=C/c1ccoc1)c1ccccc1Br	none
O=C1CCC(C(=O)OCC(=O)c2ccccc2)N1 (stereo not given)	none
COC(=O)[C@]12CCCCC=C1N(Cc1ccc3c(c1)OCO3)C(=O)[C@H](CC(=O)NCc1ccc(C)o1)C2	none (no result: Pf growth 48h, HCV inhibitor, Pf growth 96h)
Cc1oc(-c2ccc(Cl)cc2)nc1CS(=O)CC(=O)NC1CCCCC1 (stereo not given)	none
CCOC(=O)c1c(C)n(C)c2ccc(OCC(O)CN(CC)CC)cc12 (stereo not given)	HCV inhibitor inconclusive, Pf growth 96h 5.9µM (no result: Pf growth 48h)
CCOC(=O)N1CCN(C(=O)COC(=O)c2cc(C)ccc2C)CC1	none (no result: Pf growth 48h, Pf growth 96h)
C[C@]12CCC3C(CC[C@H]4C[C@@H](O)CC[C@]34C)[C@H]1C=CC2=O (stereo not given in full)	none (no result: Pf growth 48h, Pf growth 96h)
O=C(COc1ccccc1-c1ccccc1)NN=C1CCCC1	Pf growth 96h inconclusive
COc1ccc(C)cc1N(CC(=O)Nc1ccc(S(=O)(=O)N2CCCC2)cc1)S(C)(=O)=O	none
CCCCNC(=O)C1(C)CCCCN1C(=O)c1ccc(C#N)cc1 (stereo not given)	none (no result: Pf growth 48h, HCV inhibitor, Pf growth 96h)
S=c1[nH]nc(SCc2ccccc2)c2[nH]cnc12	none (no result: Pf growth 48h, Pf growth 96h)
Cc1nnc(-c2cccc(Br)c2)c2cn(-c3ccc(Br)cc3)nc12	Pf growth 48h inconclusive, HCV inhibitor 11.2µM, Pf growth 96h 2.62µM
Nc1nc(CN2CCN(Cc3ccccc3)CC2)nc(Nc2ccc3c(c2)OCCO3)n1	none (no result: Pf growth 96h)
COc1ccc(O)c(/C=N/NC(=S)NCCc2ccccc2)c1	Pf growth 48h 2.6µM, HCV inhibitor inconclusive, Pf growth 96h inconclusive
CC(C)n1c(SCC(=O)Nc2nc3ccccc3s2)nc2c1c(=O)n(C)c(=O)n2C	HCV inhibitor inconclusive (no result: Pf growth 48h, Pf growth 96h)
CCC(C)NC(=O)CCC(=O)Nc1ccc2nc(N3CC(C)CC(C)C3)cc(C)c2c1 (stereo not given)	Pf growth 48h 9.3µM, HCV inhibitor inconclusive, Pf growth 96h 5.9µM
CC1(c2nnnn2Cc2ccccc2)CCC(=O)N1c1ccc(N2CCOCC2)cc1 (stereo not given)	none (no result: Pf growth 48h, HCV inhibitor, Pf growth 96h)
CCOC(=O)CSc1nnc(NC(=O)CN2CCCCC2)s1	Pf growth 48h inconclusive
O=C1c2ccccc2C(c2nnnn2Cc2ccccc2)N1C1CC1 (stereo not given)	none (no result: Pf growth 48h, HCV inhibitor, Pf growth 96h)
CCOC(=O)Nc1ccc(Oc2ccccc2)cc1	Pf growth 96h inconclusive
Cc1ccc(-c2[nH]ncc2C(=O)c2ccccc2C)c(O)c1	Pf growth 48h inconclusive, Pf growth 96h inconclusive
Cc1ccc(N(CC(=O)Nc2cccc(C)c2)S(=O)(=O)c2cccc3nonc23)cc1	Pf growth 48h inconclusive, HCV inhibitor inconclusive
C#CCOc1nc2c(c(=O)n(C)c(=O)n2C)n1Cc1ccccc1	HCV inhibitor 13µM
COc1ccc(OCC(=O)Nc2cc(S(=O)(=O)N3CCCC3)ccc2Cl)cc1	none
O=C(c1ccc(-c2cccc(C(F)(F)F)c2)o1)N1CCCCCCC1	none
CCOC(=O)c1c(C)n(C)c2cc(Br)c(O)c(O)c12	Pf growth 96h inconclusive
